Wnt bcat act = activators of Wnt/beta-catenin signaling. Wnt/beta-catenin reporter cell assay, activator, plate reader. activation, % at 9.35 µM. hit rate 1.2% among 300,000. AID 743398; in the data active means activation above about 30%, passing the limit was not always enough; inconclusive means no clear call, values can overlap the other calls
C2C12 statin = protects C2C12 myotubes from simvastatin toxicity; rescue of ATP level, % at 7.49 µM; ATP luminescence, 48 h; scaled: DMSO 0, geranylgeraniol control 100; hit rate 0.78% among 330,000;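 active means mean ATP rescue above about 67%, or every replicate alone reaching that limit, limit read from the data, passing the limit was not always enough; inconclusive means no clear call, values can overlap the other calls; inactive means mean under the limit and some replicate under it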;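 further: myotubes were challenged with 10 µM simvastatin during compound exposure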
MITF TRPM1 HTS = increases MITF-driven TRPM1 promoter luciferase signal; SK-MEL-5 TRPM1-promoter luciferase, 24 h; % of positive control, neutral wells = 0; activation, % at 12.5 µM; hit rate 0.75% among 300,000; AID 588334;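 active means mean activation of at least 80% with every replicate also reaching 80%; inconclusive means mean reaches 80% but some replicate falls short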
esBAF inh = inhibitors of esBAF chromatin remodeling in mouse ES cells; Bmi1-luciferase knock-in reporter, 24 h; 100% = twice the neutral-well signal; reporter increase, % at 12.5 µM; hit rate 2% among 350,000; in the data active means activation above about 40%; inconclusive means no clear call, values can overlap the other calls;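 further: a rise in the Bmi1 reporter signal indicates esBAF inhibition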
MITF TRPM1 inh = reduces MITF-dependent TRPM1 promoter luciferase signal; SK-MEL-5 TRPM1 promoter luciferase, 24 h; inhibition, % at 12.5 µM; hit rate 0.83% among 330,000; AID 488899;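 active means mean inhibition across replicates of 60% or more, whatever share of single replicates reaches that level; inconclusive means some that reach 60%, reason not given; inactive means mean inhibition across replicates below 60%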
EBV LMP1 NFkB = reduces LMP1-driven NF-kappaB luciferase signal | LMP1-induced NF-kappaB luciferase reporter cells, luminescence | inhibition, % at 12.5 µM | hit rate 0.69% among 350,000 | AID 504558; in the data active means inhibition above about 41%; inconclusive means no clear call, values can overlap the other calls
Each line names hits and unclear results; the compound was inactive in the other large screens. Compounds with a hit are over-represented: about 4% of the library has one in this group of screens.

C=CCn1c2ccccc2c(=O)c2cc(C#Cc3ccccn3)ccc21	MITF TRPM1 HTS 124, esBAF inh 70
Cn1c(SCC(=O)N2CCN(C(=O)c3ccco3)CC2)nnc1-c1ccc(NS(C)(=O)=O)cc1	C2C12 statin 97.9
Cc1ccc(NC(=O)COc2ccc(Br)cc2CO)cc1	none (no result: Wnt bcat act)
C/C(Cn1cnc([N+](=O)[O-])n1)=N\NC(=O)c1ccccc1	esBAF inh 44.0 (no result: MITF TRPM1 HTS)
CCCCCCCC(=O)N/N=C/c1ccc([N+](=O)[O-])o1	none
O=C(Nc1cccc(Cl)c1)c1csc([C@@H]2C[C@H](O)[C@@H](CO)O2)n1	none (no result: MITF TRPM1 HTS, MITF TRPM1 inh, EBV LMP1 NFkB)
CCn1c(SC(C)C(=O)OC)nnc1-c1c[nH]c2ccccc12 (configuration not stated)	EBV LMP1 NFkB 75
CCC(=O)N1C[C@H](C)[C@@H](OC)CN(C)C(=O)c2cc(NC(=O)Nc3ccccc3)ccc2OC[C@@H]1C	none (no result: Wnt bcat act, MITF TRPM1 HTS, MITF TRPM1 inh, EBV LMP1 NFkB)
O=C1c2ccccc2NC(c2ccc(-c3ccc(Br)cc3)o2)N1O (configuration not stated)	none (no result: C2C12 statin, esBAF inh)
Clc1ccccc1N/N=C/c1ccc2c(c1)OCO2	esBAF inh 78 (no result: Wnt bcat act)
CC(C)Sc1nnc(-c2c[nH]c3ccccc23)n1C	esBAF inh 41 (no result: MITF TRPM1 HTS, MITF TRPM1 inh)
Oc1[nH]c2ccc(Br)cc2c1N=Nc1ccc(F)cc1	none
COc1ccc(NC(=O)Nc2ccc3c(c2)C(=O)N([C@@H](C)CO)C[C@@H](C)[C@@H](CN(C)C(=O)Nc2ccc(F)cc2)O3)cc1	none (no result: Wnt bcat act, MITF TRPM1 HTS, MITF TRPM1 inh, EBV LMP1 NFkB)
CN(C)/N=C/C=C1\CCC/C(=C/c2cccs2)C1=O	Wnt bcat act 52
Cc1cccc(NC(=S)NNC(=O)c2csc(C(C)C)c2)c1	Wnt bcat act 50 (no result: MITF TRPM1 HTS)
O=C(NCCc1cccc(F)c1)C1CCN(S(=O)(=O)c2ccccc2)CC1	none
CCCn1cnc2cc(NC(=O)c3cccs3)ccc21	Wnt bcat act 32, MITF TRPM1 HTS 94, esBAF inh 55
COc1n[nH]c(C(=O)NCc2ccccc2)c1[N+](=O)[O-]	none (no result: C2C12 statin, esBAF inh)
Cc1cccc(C)c1OCCOC(=O)c1n[nH]c2ccccc12	none
COC(=O)Cc1[nH]n(-c2ccccc2)c(=O)c1C(C)=Nc1ccccc1	none
CC1=NN(C(N)=S)C(=O)C1N=Nc1cccc(Cl)c1C (configuration not stated)	esBAF inh 51 (no result: MITF TRPM1 HTS)
COc1ccc(-c2noc(CNC(=O)CCCN3C(=O)[C@H]4CC=CC[C@H]4C3=O)n2)cc1	none
O=C(Nc1ccccc1)Nc1ccccn1	esBAF inh 45 (no result: Wnt bcat act)
COC1=C(Nc2ccccc2)C(=O)c2ccccc2C1=O	none (no result: Wnt bcat act, C2C12 statin, esBAF inh)
CCCCN(CCCC)c1nn[nH]n1	C2C12 statin 96 (no result: esBAF inh)
COCCN(C(=O)CSc1nnc(-c2cccs2)n1N)c1c(N)n(Cc2ccccc2)c(=O)[nH]c1=O	none
Cc1ccc(NC(=O)CSc2nnc(NC(=O)C(C)C)s2)c(C)c1	EBV LMP1 NFkB 63
Cc1ccsc1CN(C)C(=O)c1cc(S(=O)(=O)N2CCOCC2)ccc1N1CCCC1	Wnt bcat act 44
O=C(NC(=O)c1ccc(Cl)cc1)OC1CCCCC1	none (no result: Wnt bcat act, C2C12 statin, esBAF inh)
COc1ccc(/C=N/NC(=O)c2ccn[nH]2)cc1CSc1ccccn1	esBAF inh 44.9
Fc1ccc(CNc2ncnc3c2cnn3-c2ccccc2)cc1	esBAF inh 48.7
COC(=O)c1sccc1NC(=O)Nc1cc(C)cc(C)c1	esBAF inh 79.8
Cc1cc(C(=O)CCl)c(C)n1CCc1ccc(F)cc1	MITF TRPM1 inh 88
Oc1ccc(-c2nccc(-c3ccc(F)cc3)n2)cc1	MITF TRPM1 HTS 92, esBAF inh inconclusive
N#C[C@H]1N[C@H](CO)[C@H]1c1ccc(C#CC2CCCC2)cc1	none (no result: Wnt bcat act, MITF TRPM1 HTS, MITF TRPM1 inh, EBV LMP1 NFkB)
COCCCNC(=O)CC1C(=O)N(Cc2ccccc2)C(C)c2nc3ccccc3n21 (configuration not stated)	none
Cc1cc(=O)[nH]c(NN=Cc2cc(Br)ccc2O)n1	EBV LMP1 NFkB 56
CCOC1=C2CN(S(=O)(=O)c3ccc(C)cc3)[C@H](c3ccccc3)C[C@H]2[C@H]2C(=O)N(c3ccccc3)C(=O)[C@H]2C1	none (no result: MITF TRPM1 HTS, MITF TRPM1 inh, EBV LMP1 NFkB)
O=C(Nc1ccc2c(c1)Cc1cc([N+](=O)[O-])ccc1-2)C(F)(F)F	esBAF inh 42 (no result: MITF TRPM1 HTS, MITF TRPM1 inh, EBV LMP1 NFkB)
Clc1ccc(/C=N/Nc2ccccn2)cc1	Wnt bcat act 56, esBAF inh 43
O=C(COC(=O)c1ccc(Br)o1)Nc1ccc2c(c1)OCCO2	none
C[C@@H]1CN([C@H](C)CO)C(=O)CCCn2nncc2CO[C@@H]1CN(C)Cc1ccccc1C(F)(F)F	none (no result: Wnt bcat act, MITF TRPM1 HTS, MITF TRPM1 inh, EBV LMP1 NFkB)
O=C(NCCc1ccccc1)c1ccc(NC(=O)C2CC2)cc1	esBAF inh 45
Cc1cnc(NC(=O)CCCNC(=O)c2ccc(Cl)cc2)s1	Wnt bcat act 51.8, esBAF inh 41.7
O=C(Nc1ccccc1)Nc1cccc2ccccc12	none
O=C1c2ccccc2-c2cccnc21	none (no result: MITF TRPM1 HTS, MITF TRPM1 inh)
O=C(c1cc2cc(Br)ccc2o1)N1CCCCC1	esBAF inh 49 (no result: C2C12 statin)
O=[N+]([O-])c1ccc(C=NNc2ccccc2)cc1	esBAF inh 44.2
Cc1ccc2nc(-c3cc(-c4ccccc4)no3)cn2c1	none
Cc1ccc(CNC(=O)C2CCN(S(=O)(=O)c3c(C)noc3/C=C/c3ccco3)CC2)cc1	EBV LMP1 NFkB 83
Cc1cccnc1Nc1nc(-c2ccccn2)cs1	EBV LMP1 NFkB 51 (no result: Wnt bcat act)
Cc1[nH]c(=O)c(Cc2ccccc2)c(O)c1C#N	none
CCOc1cccc(C(=O)NC(=S)Nc2cccc(C)c2)c1	esBAF inh 42
CC1CCCCC1NC(=O)c1ccc(CSc2nc3ccncc3[nH]2)cc1 (configuration not stated)	none
O=C(c1cc(S(=O)(=O)NCc2ccco2)ccc1Br)N1CCOCC1	EBV LMP1 NFkB 71
CCc1c(O)nc(SCc2nc3ccccc3c(=O)[nH]2)[nH]c1=O	none (no result: C2C12 statin, esBAF inh)
C[C@H]1CN([C@@H](C)CO)C(=O)c2cc(C3=CCCC3)cnc2O[C@@H]1CN(C)Cc1ccccc1F	none (no result: Wnt bcat act, MITF TRPM1 HTS, MITF TRPM1 inh, EBV LMP1 NFkB)
O=C(CSc1nnc(-c2ccc(O)cc2)o1)Nc1ccc2c(c1)OCCO2	none (no result: Wnt bcat act)
O=C(CS(=O)(=O)c1ccccc1)CS(=O)(=O)c1ccccc1	none (no result: C2C12 statin, MITF TRPM1 HTS, esBAF inh, MITF TRPM1 inh, EBV LMP1 NFkB)
CCCCN(C)S(=O)(=O)c1c(C)[nH]c(=O)[nH]c1=O	none
O=C(NC1CCCCC1)C1CCN(C(=O)NCc2ccccc2)CC1	C2C12 statin 103.4
Cc1cc(=O)oc2cc(OCCCC[n+]3ccccc3)ccc12	none (no result: C2C12 statin, esBAF inh)
O=C(C[C@H]1CC[C@@H](NC(=O)c2ccc3c(c2)OCO3)[C@H](CO)O1)NCc1ccc(Oc2ccccc2)cc1	C2C12 statin 68 (no result: Wnt bcat act, MITF TRPM1 HTS, MITF TRPM1 inh, EBV LMP1 NFkB)
C[C@@H]1CN([C@H](C)CO)C(=O)c2cc(NC(=O)Cn3cnnn3)ccc2O[C@H]1CN(C)Cc1ccc(Oc2ccccc2)cc1	none (no result: Wnt bcat act, MITF TRPM1 HTS, MITF TRPM1 inh, EBV LMP1 NFkB)
COc1ccccc1N1CCN(C(=O)C(=O)N/N=C/c2cccc(O)c2)CC1	C2C12 statin 96

Source: PubChem BioAssay (Broad Institute)
